About 5,700 (36%) of roughly 16,000 compounds were called active. Roughly 24% stayed inconclusive and do not appear here. Some of the results follow. A number with no mark means an inactive call. The call rests on the fitted dose curve; in most records, active means well fitted curve in the direction sought with a large enough effect; inconclusive means small, poorly fitted or top-dose-only effect, or effect the other way; inactive means no such curve, though single readings can be large or run the other way. Numbered stars: 1 amine (or outer) side, 2 acyl side, 3 side chain; on linkers, the order of the positions; unused ones are H or OH. Bridge positions count the residues as written; N and C are the ends. Square brackets hold non-standard residues; d marks the D form. Peptide text beside a SMILES is read from it. I, II: the chains in the order shown. Actinocin(9to1) = Cc1c2oc3c(C)ccc(C(=O)[*:1])c3nc-2c(C(=O)[*:2])c(N)c1=O; aThr = C[C@H](O)[C@H](N)C(=O)O; NMeV = CN[C@H](C(=O)O)C(C)C; Sar = CNCC(=O)O
target: Cytochrome P450 1A2 (Homo sapiens) (UniProt P05177); test: Cytochrome panel assay with activity outcomes; settings: recombinant CYP, pro-luciferin dealkylation, luminescence, p450-cyp1a2; series mostly up to 57.1 µM; activity, negative = inhibition: at the top concentration
Sequence (P05177 whole entry, looked up): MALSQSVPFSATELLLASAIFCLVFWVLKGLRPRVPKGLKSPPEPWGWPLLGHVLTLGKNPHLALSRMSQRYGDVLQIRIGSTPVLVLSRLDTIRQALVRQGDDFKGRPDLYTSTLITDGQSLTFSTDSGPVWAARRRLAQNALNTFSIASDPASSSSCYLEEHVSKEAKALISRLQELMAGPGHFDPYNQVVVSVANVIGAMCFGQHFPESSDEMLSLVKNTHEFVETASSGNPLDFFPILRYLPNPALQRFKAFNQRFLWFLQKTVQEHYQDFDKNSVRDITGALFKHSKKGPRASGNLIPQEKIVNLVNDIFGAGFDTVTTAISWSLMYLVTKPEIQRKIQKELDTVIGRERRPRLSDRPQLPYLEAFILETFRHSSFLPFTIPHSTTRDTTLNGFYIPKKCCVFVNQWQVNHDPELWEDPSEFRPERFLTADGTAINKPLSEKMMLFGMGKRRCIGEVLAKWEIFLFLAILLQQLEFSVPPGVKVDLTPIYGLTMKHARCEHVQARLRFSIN
On the % scale 0 is the no-effect control and ±100 the full control effect.

SMILES	activity, negative = inhibition	AC50
CSc1cc2c(cc1C(F)(F)F)N(C(=O)Nc1cccnc1)CC2	–	0.000794 µM (active)
O=C(CCCCn1c(=S)[nH]c2ccsc2c1=O)NCc1ccco1	–	1.26 µM (active)
Cc1nc(SCC(=O)NCCc2ccc(Cl)cc2)nc(C)c1C	–	20 µM (active)
C#CCCCO/N=C1/C[C@@H](O)[C@@H](O)[C@@H]2[C@@H]3C(=O)N(CC)C(=O)[C@H]3CC[C@@H]12	-3.56% [at 11.4 µM]	–
N#C[C@H](Cc1ccc(O)cc1)c1ccc(O)cc1	–	12.6 µM (active)
O=C(c1cc(C(F)(F)F)cc(C(F)(F)F)c1)N1CCC[C@@]2(CCN(c3ccccc3)C2)C1	-17.8%	–
COc1ccc(N2C(=O)CCC(C(=O)Nc3ccccn3)C2c2ccc(OC)c(OC)c2)cc1 (stereo unspecified)	-26.4%	–
CCc1noc(N)c1C(=O)Nc1ccc(F)c(Cl)c1	–	4.47 µM (active)
COc1ccc(NC(=O)C(F)(F)F)cc1OC	–	12.6 µM (active)
CCCn1nc2cc(C(=O)NCc3ccc(C)cc3)ccc2c1OC	–	14.1 µM (active)
C#CCCCO/N=C1/C[C@@H](O)[C@@H](O)[C@@H]2[C@@H]3C(=O)N(Cc4ccccc4)C(=O)[C@H]3CC[C@@H]12	6.78% [at 11.4 µM]	–
FC(F)(F)c1cccc(-c2nc3nc(Cl)c(Cl)nc3[nH]2)c1	–	0.398 µM (active)
Cc1noc(C)c1-c1nccc(NC2CC2)n1	–	0.1 µM (active)
COc1ccccc1N1CCN(CCN(C(=O)C2CCCCC2)c2ccccn2)CC1	-4.46%	–
COc1ccc(C2/C(=C(/O)c3ccc4c(c3)CC(C)O4)C(=O)C(=O)N2CCN2CCOCC2)cc1 (stereo unspecified)	-15.1%	–
Cc1c2oc3c(C)ccc(C(=O)N[C@@H]4C(=O)N[C@@H](C(C)C)C(=O)N5CCC[C@@H]5C(=O)N(C)CC(=O)N(C)[C@@H](C(C)C)C(=O)O[C@H]4C)c3nc-2c(C(=O)N[C@@H]2C(=O)N[C@@H](C(C)C)C(=O)N3CCC[C@@H]3C(=O)N(C)CC(=O)N(C)[C@@H](C(C)C)C(=O)O[C@H]2C)c(N)c1=O (I: [aThr]V[dP][Sar][NMeV] / II: [aThr]V[dP][Sar][NMeV]; ester I:1-I:C, II:1-II:C; linker I:N-II:N via Actinocin(9to1))	-34.7%	–
Cc1ccc(Sc2ccc(NC(=O)c3ccc(S(C)(=O)=O)cc3Cl)cc2)cc1	3.32%	–
COC(=O)Cn1cc(/C=N/NC(=O)c2ccc(C#N)cc2F)c2ccccc21	–	3.55 µM (active)
CCOc1ccc(OCC)c(-c2c(=O)n(OCc3ccccc3C(=O)OC)c3ccccc3[n+]2[O-])c1	-26%	–

SMILES	activity, negative = inhibition	AC50
COc1cccc2cc(NC(=O)C3CCCCC3)c(=O)oc12	–	1.26 µM (active)
O=c1c2ccccc2nc2n1CCc1c-2[nH]c2ccccc12	–	0.316 µM (active)
CCOc1ccc(C(=O)Nc2ccccc2N2CCCC2)cc1	–	2.82 µM (active)
C[C@H]1CN(S(=O)(=O)c2cccc3cnccc23)CCN1	-7.08%	–
Cc1nc2cnc(N(C)C)nc2n(Cc2cccs2)c1=O	–	1.26 µM (active)
Cc1ccccc1-c1nc(NCc2cccnc2)c2ccccc2n1	–	0.501 µM (active)
COc1cccc([C@@H]2Oc3ccc(OC)cc3C(=O)[C@H]2O)c1	2.62% [at 11.4 µM]	–
Cc1cccc(NC(=O)Cn2c(=O)n3nc(CCn4nc(C)cc4C)nc3c3ccccc32)c1	-14.4%	–
O=C(c1ccc(COc2ccc(F)cc2)o1)n1cccn1	–	10 µM (active)
Cc1cccc(CNc2ncnc3ccc(-c4cccnc4)cc23)c1	–	0.316 µM (active)
CC(C)Nc1cc(C(F)(F)F)nc(-c2ccccn2)n1	–	1.58 µM (active)
O=C(N/N=C/c1cccc(C(F)(F)F)c1)C1CCN(c2ncc(C(F)(F)F)cc2Cl)CC1	-12.3%	–
CN(C)c1ncc2ncc(=O)n(CCc3ccccc3)c2n1	–	0.794 µM (active)
COc1ccc(/C(O)=C2/C(=O)C(=O)N(CCCC(=O)O)C2c2ccc(OC)cc2)cc1 (stereo unspecified)	-24%	–
O=C1[C@H]2[C@H]3[C@H](O)[C@H](O)C/C(=N/OC[C@@H](O)COCc4ccco4)[C@@H]3CC[C@@H]2C(=O)N1Cc1ccc2c(c1)OCO2	-3.61% [at 11.4 µM]	–
Clc1ccc(-c2ccnc(Oc3cc(Cl)ccc3Cl)n2)cc1	–	0.447 µM (active)
O=C1c2cccc3c(Cl)ccc(c23)C(=O)N1O	–	3.16 µM (active)
CCc1ccccc1OC[C@@H](O)CN[C@H]1CCCc2ccccc21	–	12.6 µM (active)
N#Cc1c(-c2cccs2)nc(SCC(=O)c2cccs2)[nH]c1=O	–	8.91 µM (active)

SMILES	activity, negative = inhibition	AC50
CN(C)CCCn1c2c3ccccc3ccc2c2oc(=O)c3ccccc3c21	–	0.316 µM (active)
COC(=O)[C@@]1(Cc2ccccc2)[C@H]2c3cc(C(=O)N4CCCC4)n(Cc4ccccn4)c3C[C@H]2CN1C(=O)c1ccccc1	-15.4%	–
Cc1cc(=Nc2ccc3c(c2)c(N)cc(C)[n+]3C)nc(N)n1C	-5.28% [at 2.29 µM]	–
COc1ccc2nc3c(c([Si](C)(C)C(C)(C)C)c2c1)Cn1c-3cccc1=O	–	0.794 µM (active)
O=C(CC1CCCCC1)N1CCC(c2nc(-c3ccc(S(=O)(=O)N4CCCC4)cc3)no2)CC1	-1.32%	–
CC(C)=CC(=O)OCC(=O)Nc1ncc(Cl)c(C)c1Cl	–	25.1 µM (active)
CCC(C)(C)n1nnnc1C(C(C)C)N(Cc1ccco1)Cc1cc2cc3c(cc2[nH]c1=O)OCO3 (stereo unspecified)	–	14.1 µM (active)
Cc1oc(-c2cccc(Cl)c2)[n+]([O-])c1C	–	4.47 µM (active)
Cc1cccc(CNc2ncnc3ccc(-c4ccc5c(c4)OCO5)cc23)c1	–	0.501 µM (active)
N#CCCn1c(=O)c(-c2ccc(Cl)cc2)nc2cnc(Oc3cccc(Cl)c3)nc21	-14.7%	–
C[C@@H](c1ccccc1)N1C(=O)[C@H]2[C@H]3[C@H](O)[C@H](O)C/C(=N/OC[C@@H](O)COCc4ccco4)[C@@H]3CC[C@@H]2C1=O	-14.6% [at 11.4 µM]	–
CCOC(=O)c1sc(=S)n(-c2cccc(C(F)(F)F)c2)c1SC	–	0.562 µM (active)
Cc1ccc(CSc2nnc(-c3ccncc3)n2CC2CCCO2)cc1 (stereo unspecified)	-21.2%	–
O=C(c1cccc(F)c1)N1CCC2(CC1)CN(Cc1ccccc1)C2	-5.98%	–
O=C(NC1CCCc2ccccc21)C1CCN(S(=O)(=O)N2CCCCCC2)CC1 (stereo unspecified)	-7.71%	–
Cc1nn(CCc2n[nH]c(=S)n2-c2ccc(F)c(Cl)c2)c(C)c1[N+](=O)[O-]	-3.99%	–
CCn1c(C)nc2cc(S(=O)(=O)C(F)F)ccc21	–	5.01 µM (active)
Cc1noc(C)c1-c1nccc(N(C)C)n1	–	0.631 µM (active)

From PubChem BioAssay AID1851 (National Center for Advancing Translational Sciences (NCATS), 2009)
